# PubChem BioAssay AID743398 (Broad Institute, 2014)
# Hit rate of the full screen: of about 300,000 compounds, about 3,600 (1.2%) were called active. No stated cut-off is given here; in the data, active means activation above about 30% (passing the limit was not always enough); inconclusive means no clear call, values can overlap the other calls. The entries come from a sample that favours actives as a whole.
# Experiment: activation of beta-catenin signaling reporter – cell-based, plate reader, single point, primary screen (AID 743398);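 further: 0% = neutral control wells and 100% = positive control wells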
# Settings: Wnt/beta-catenin reporter cell assay, activator, at 9.35 µM, stronger effect = higher value
row,SMILES,activation
1,COC(=O)C1=C(C)N(Cc2cccc(C(F)(F)F)c2)C(=NCc2cccc(C(F)(F)F)c2)NC1c1ccccc1C(F)(F)F (stereo not drawn),-4.8% (inactive)
2,COc1cccc(-c2cc(NC(C)=O)c3ncc(-c4cccc(C(C)=O)c4)n3c2)c1,-1.27% (inactive)
3,CC(=O)Nc1ccc(Nc2c3ccccc3nc3ccccc23)cc1,-1.24% (inactive)
4,COc1cccc(CNc2nc(NCc3cccs3)nc3ccsc23)c1,-1.69% (inactive)
5,Cc1c(C(=O)NCc2ccc(C#N)cc2)sc(=O)n1Cc1ccc(C(=O)N(C)C)cc1,-0.79% (inactive)
6,O=C(CCc1ccc(O)cc1)NN=Cc1cc(Br)ccc1O,-2.84% (inactive)
7,CCc1nc2c(OCCOc3ccccc3)cccn2c1N(C)C(=O)c1ccccc1F,-2.42% (inactive)
8,COc1cc(/C=N\Nc2nc(-c3cccs3)c(NC(C)=O)s2)ccc1O,7.87% (inactive)
9,COc1ccc(C2=CN(Cc3ccccc3)C(c3ccc(OC)cc3)CC2=O)cc1 (stereo not drawn),-3.3% (inactive)
10,CCC(C)(C)NC(=O)C(c1cccn1C)N(Cc1ccc(C)cc1)C(=O)Cn1nnc2ccccc21 (stereo not drawn),0.194% (inactive)
11,OC(c1ccccc1)(c1ccccc1)C1CCN(CCCOc2ccccc2)CC1,-5.07% (inactive)
12,CN1C/C(=C/c2cccs2)C(=O)/C(=C\c2cccs2)C1,5.88% (inactive)
13,COc1cc2ccccc2cc1C(=O)Nc1ccc(NC(=O)c2cccs2)cc1,-6.22% (inactive)
14,CN(C(=O)CN1CCN(c2cc(-c3ccc(OCc4ccccc4)cc3)ncn2)CC1)c1ccccc1,-1.53% (inactive)
15,Cc1[nH]c2ccccc2c1/C=N\NC(=O)Cn1nnc(-c2ccccc2)n1,-3.53% (inactive)
16,O=S(=O)([N-]c1nc2ccccc2nc1-[n+]1ccc(Cc2ccccc2)cc1)c1ccc(Br)s1,88.3% (active)
17,O=C(/C=C/c1ccc(N2CCOCC2)cc1)c1ccccc1,38.7% (active)
18,CC1(C(=O)NCc2ccc3c(c2)OCO3)CCN1C(=O)Cc1cccc2ccccc12 (stereo not drawn),12.9% (inactive)
19,CN(C)S(=O)(=O)c1cc(C(=O)Nc2ccn(C)n2)c(Cl)cc1Cl,1.22% (inactive)
20,O=C(O)c1ccccc1CSc1nc2ccccc2s1,2.11% (inactive)

row,SMILES,activation
1,CC(=O)Oc1ccc(Cn2c(C)c(C(=O)NCc3ccc(C#N)cc3)sc2=O)cc1,-1.94% (inactive)
2,Cc1ccc(-c2nc(-c3ccncc3)no2)c(C)c1,0.571% (inactive)
3,CC1(C(=O)Nc2cccc3c2CCCC3)CCN1C(=O)C1(c2ccccc2)CC1 (stereo not drawn),-1.58% (inactive)
4,CC(=O)Nc1cccc(-c2cc(NC=O)c3ncc(-c4ccc(F)c(Cl)c4)n3c2)c1,-1.52% (inactive)
5,COC(=O)c1ccc(CSc2nncn2N)cc1,-7.5% (inactive)
6,Nc1nc2c(ncn2[C@@H]2O[C@H](C(=O)N[C@H](Cc3ccccc3)C(=O)NCC3CCCCC3)[C@@H](O)[C@H]2O)c(=O)[nH]1,-6.28% (inactive)
7,Cc1ccn(CCC(=O)N2c3ccccc3CC2C)n1 (stereo not drawn),-0.727% (inactive)
8,CC(=O)NC(c1cccs1)c1cc(Br)c2cccnc2c1O (stereo not drawn),-2.66% (inactive)
9,Cc1cccc2cc3c(N)c(C(=O)N4CCCc5ccccc54)sc3nc12,-13.9% (inactive)
10,CN(C)c1ccc(C2Nc3ccccc3C(=O)N2NS(=O)(=O)c2ccccc2)cc1 (stereo not drawn),-0.625% (inactive)
11,Cc1cc(CO)nn1-c1ccc([N+](=O)[O-])cc1,3.25% (inactive)
12,COc1ccccc1C1/C(=C(/O)c2ccc(OC(C)C)cc2)C(=O)C(=O)N1c1cc(C)on1 (stereo not drawn),-12% (inactive)
13,CCOC(=O)c1ccc(NC(=S)Nc2cc(C)cc(C)n2)cc1,-1.38% (inactive)
14,COc1ccc(C2OC(CCc3ccccc3)Cc3[nH]c(=S)[nH]c(=O)c32)cc1 (stereo not drawn),-4.52% (inactive)
15,O=C(CC(CC(=O)c1ccccc1)c1ccco1)c1ccccc1,0.593% (inactive)
16,COC(=O)c1ccc(CSc2ccc(S(=O)(=O)N3CCCCC3)cn2)cc1,-0.89% (inactive)
17,Oc1ccc(CN2CCN(c3ncccn3)CC2)cc1,-0.601% (inactive)
18,COc1ccc(C(=O)Nc2ccccc2C(=O)N/N=C/c2ccc(O)c(OC)c2)cc1,-6.14% (inactive)
19,CC(C)(C)C(c1nc2ccccc2[nH]1)n1c(Cc2csc3ccccc23)nc2ccccc21 (stereo not drawn),15.7% (inactive)
20,O=C1c2ccccc2NC(c2ccccn2)N1NS(=O)(=O)c1ccccc1 (stereo not drawn),31% (active)

row,SMILES,activation
1,CCN(CC)CCOc1ccc2c(c1)C(=NNC(=O)c1ccccn1)c1cc(OCCN(CC)CC)ccc1-2,54.2% (active)
2,COc1ccccc1NC(=O)/C=C/C(=O)O,0.198% (inactive)
3,COc1cccc(-c2cc(CNC(=O)[C@@H](Cc3ccccc3)NC(=O)[C@H]3O[C@@H](n4cnc(C(N)=O)n4)[C@H](O)[C@@H]3O)no2)c1,-3.63% (inactive)
4,O=C(c1ccc(N2CCOCC2)c([N+](=O)[O-])c1)N1CCN(S(=O)(=O)c2cccs2)CC1,42% (active)
5,O=C(CSc1cccc[n+]1[O-])c1ccc(-c2ccccc2)cc1,10.1% (inactive)
6,NC(=O)COC(=O)/C=C/c1ccc2ccccc2n1,48.3% (active)
7,Cn1c(-c2ccc(F)cc2)cc2onc(-c3ccccc3Cl)c2c1=O,53.3% (active)
8,Cn1c(=NC(=O)c2ccco2)sc2cccc(F)c21,61.6% (active)
9,Cn1c(=O)c2cc(NC(=O)NCCc3cccs3)ccc2n1Cc1cccc(C(F)(F)F)c1,-1.78% (inactive)
10,O=C(O)/C=C/C(=O)Nc1ccc(F)cc1F,-1.57% (inactive)
11,Cc1ccc(C(=O)NCC(=O)O)s1,0.419% (inactive)
12,CCCCOc1ccc(-c2nnc(-c3ccco3)o2)cc1,46.7% (active)
13,Fc1ccc(-c2csc(-c3ccc(C4SCCS4)cc3)n2)cc1F,34% (active)
14,Cc1cccc(OCC(=O)Nc2ccccc2F)c1,22.2% (inactive)
15,Oc1cccc(/C=N/Nc2ccc(Cl)nn2)c1O,125% (active)
16,Cc1ccccc1-c1nc(NC(C)C)nc2cc(-c3ccccc3)sc12,-8.66% (inactive)
17,O=C(CSc1nc2ccc([N+](=O)[O-])cc2[nH]1)c1ccc(Cl)cc1,-2.13% (inactive)
18,COc1ccc(Cc2nc3ccc(C(=O)NCC4CCOCC4)cc3o2)cc1OC,7.09% (inactive)
